KB-V1 cytotox: kills drug-selected multidrug resistant KB-V1 cells; KB-V1 MDR cells viability, CellTiter-Glo, 72 h; Potency, µM (titrated, usually from 46.1 µM), usual class: cytotoxic; 400,000 tested, 3.4% active; AID 1347076; further: on the % scale 0 is the no-effect control and ±100 the full control effect; nearly all actives have a fitted effect of over 60% in size
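Potencies derive from concentration-effect curves fitted to normalized luminescence (CellTiter-Glo) of KB-V1 cells treated for 72 h at 37 degrees C in phenol-red-free DMEM containing 10% FBS.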
HT1080-NT tox: kills 2HG-producing HT-1080-NT fibrosarcoma cells. HT-1080-NT fibrosarcoma viability, CellTiter-Glo ATP luminescence, 48 h. 360,000 tested, 1.6% active. Potency, µM (top dose mostly 46.1 µM), inactives show top-dose activity, negative = less viability, hits mostly cytotoxic;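 further: NT is the 2HG producing partner of a matched IDH1 knockdown line; 0% = DMSO-treated cells and -100% = media-only wells without cells; nearly all actives have a fitted effect of over 55% in size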
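Compounds were tested in concentration-response format on HT-1080-NT cells for 48 hours at 37 degrees C. Cell viability came from CellTiter-Glo luminescence; curves were classified by r2, response magnitude and activity.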
KB-3-1 cytotox: KB-3-1 parental cell cytotoxicity; KB-3-1 viability, CellTiter-Glo ATP luminescence, 72 h; Potency, µM (top dose mostly 46.1 µM), hits mostly cytotoxic; 400,000 tested, 1.4% active; further: on the % scale 0 is the no-effect control and ±100 the full control effect; nearly all actives have a fitted effect of over 60% in size
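Screening of KB-3-1 cells (DMEM, 10% FBS, phenol-red free) ran from lowest to highest compound concentration; after 72 h at 37 °C viability was read luminescently and curves fitted.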
SW480 rerep: induces DNA re-replication in SW480 colon adenocarcinoma cells; 340,000 tested, 1.8% active; SW480 DNA re-replication, Hoechst DNA content imaging, 48 h; AID 624297; Potency, µM (top dose mostly 46.1 µM), for inactives: top-dose re-replication activation, actives largely listed as activators; further: % of control where 0% means no effect; nearly all actives have a fitted effect of over 55% in size
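Hoechst fluorescence of nuclei (405 nm excitation, 500-530 nm emission) measured by plate-scanning imager after 48 hr compound exposure at 37 C; re-replication scored as increased number of nuclei with elevated intensity.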
HT1080 IDH1KD tx: kills HT-1080 cells with IDH1 knockdown; HT-1080 IDH1 knockdown viability, ATP luminescence, 48 h; Potency, µM (top dose mostly 46.1 µM), without a hit: at the top dose activity, negative = toxicity, hits mostly cytotoxic; 360,000 tested, 2% active; AID 686971;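 further: 0% = DMSO wells and -100% = cell-free medium wells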
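Luminescent ATP read-out (CellTiter-Glo, 10 min at room temperature) after 48 h compound exposure at 37 °C gave viability of IDH1-knockdown HT-1080 cells. Activity was normalised to DMSO and cell-free wells, then fitted as concentration-response curves.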
MCF10A rerep: DNA re-replication induction in MCF 10a cells. MCF 10A DNA re-replication, Hoechst nuclear intensity, 48 h. AID 624296. Potency, µM (top dose mostly 46.1 µM), for inactives: top-dose activity, positive = re-replication, hits mostly activators. 350,000 tested, 2.9% active; further: % of control where 0% means no effect; nearly all actives have a fitted effect of over 50% in size
* hit, by the source's call; i = inactive; ? = inconclusive; · = no result given; ! = not confirmed by another sample; [ ] = dose if it differs, or a comment. Sampled rows, rich in hits. Any-hit rate of the full collection: about 8%. The call rests on the fitted dose curve; in most records, active means well fitted curve in the direction sought with a large enough effect; inconclusive means small, poorly fitted or top-dose-only effect, or another doubt; inactive means no such curve, though single readings can be large; an effect the other way counts as inactive or inconclusive. Potency means the concentration at half of the fitted maximal effect.

SMILES | KB-V1 cytotox | HT1080-NT tox | KB-3-1 cytotox | SW480 rerep | HT1080 IDH1KD tx | MCF10A rerep
CC(C)C/C=C1\CCc2c([nH]c3ccccc23)C1=O | i | 2.4% | i | 4.6% | 18.4% | 1.5%
COc1ccc(C(=O)/C=C2\C(=O)Nc3ccc(Br)cc32)cc1 | ? | ? | ? | ? | ? | 7.31µM*
CCCN(CCC)S(=O)(=O)c1ccc2c(c1)N(CC(=O)NCc1ccc(F)cc1Cl)C(=O)CS2 | i | · | ? | · | · | ·
COc1cc(-c2noc(C)c2/C=C/c2ccc(OC(C)=O)cc2)cc(OC)c1OC | 1.3µM*! | 0.366µM* | 0.731µM* | ? | 0.517µM* | ?
CCOC(=O)C1CCCN(C(=O)c2c(C)nn(-c3ccc(F)cc3)c2-n2cccc2)C1 (stereo not given) | ? | · | i | · | · | ·
CCCCCc1ccc(-c2cn(Cc3ccc(C(=O)c4ccccc4)cc3)nn2)cc1 | 7.31µM*! | -3.1% | 7.31µM*! | -1.7% | -8.7% | ?
COc1ccc(SCCN2CC[C@@H](C(C)(C)C)CCC2=O)cc1 | ? | -0.3% | i | -4.0% | -4.0% | 9.2µM*
COc1ccc(C2Nc3ccccc3C(=O)N2NC(C)=O)cc1OC (stereo not given) | i | 4.4% | i | -32.7% | 5.6% | ?
Cc1cc(Br)cn2c(Cc3cccc(F)c3)c(-c3ccc(F)cc3)nc12 | i | ? | 16.4µM* | · | -15.8% | ·
CC(NC(=O)C1CCN(c2nnc(N3CCCC3=O)s2)CC1)c1ccccc1 (stereo not given) | i | 5.9% | i | -15.3% | -8.5% | -1.8%
O=C1NC(=Nc2ccccc2)SC1Cc1ccccc1 (stereo not given) | i | 1.2% | i | 5.8µM* | 0.1% | -5.0%
CC1CN(C(=O)c2cc(S(=O)(=O)N3CCCC3)ccc2Cl)CC(C)O1 (stereo not given) | i | 23.2% | i | -4.4% | 17.3% | 5.3%
CCc1c(C(=O)Nc2ccncc2)csc1C | 16.4µM* | -13.0% | i | -11.1% | -27.6% | 1.2%
C=CCn1cc(C(C)=O)c(=O)[nH]c1=O | i | 20.1% | i | 14.2% | 2.0% | 0.4%
CCOC(=O)c1cc2sccc2n1CC(=O)N1CCCc2ccccc21 | ? | 0.0% | i | 2.0% | 0.0% | -6.6%
NC(N)=N/N=C/c1cccc([N+](=O)[O-])c1O | i | 12.5% | i | -2.2% | 11.9% | 0.0%
CCn1c(=N)c(C(=O)NC2CCCCC2)cc2c(=O)n3cccc(C)c3nc21 | i | · | i | · | · | ·
CN(C)c1ccc(N=Nc2ccccc2C(=O)OCC(=O)N2CCCCCC2)cc1 | 3.26µM* | -15.9% | ? | -5.5% | -19.4% | ?
O=S(=O)(NCC(O)c1ccccc1)c1ccc(-c2ccccn2)s1 (stereo not given) | ? | -6.3% | i | 23.1µM* | -17.8% | ?
CC(=O)NC1CCCc2c1cnn2-c1ccc(C(C)(C)C)cc1 (stereo not given) | i | -0.5% | i | 0.0% | -2.6% | -0.5%
Cc1ccccc1OCc1nc2ccccc2n1C | i | 3.6% | i | -65.1% | 2.9% | 12.0%
COc1cc(CN2CCN(c3cccc(Cl)c3)CC2)cc(OC)c1OC | 2.31µM* | 8.91µM* | 3.66µM* | 16.4µM* | 7.08µM* | 16.4µM*
CC1CC2(C)Oc3ccccc3CC2C(C)C1CNCCCN(C)C (stereo not given) | 18.4µM* | 5.8µM* | 14.6µM* | 5.17µM* | 6.51µM* | 7.31µM*
Cc1cc(OCC(=O)Nc2ccccc2F)nc(C(C)C)n1 | i | 6.3% | i | -3.8% | 0.2% | -1.6%
COc1ccc(-c2noc(C3CCCN(S(=O)(=O)c4cccc(Cl)c4C)C3)n2)cc1OC (stereo not given) | 18.4µM* | 3.6% | i | 4.2% | 11.3% | ?
SMILES | KB-V1 cytotox | HT1080-NT tox | KB-3-1 cytotox | SW480 rerep | HT1080 IDH1KD tx | MCF10A rerep
Oc1ccc(CCNc2ncnc3ccc(Cl)cc23)cc1 | ? | -23.7% | i | -62.3% | ? | 8.2µM*
CCc1noc(C)c1C(=O)Nc1nc2ccc(S(C)(=O)=O)cc2s1 | i | -4.8% | i | -4.1% | 0.7% | -2.6%
CCCCN(C)C(=O)CN1C(=O)c2cccnc2Oc2ccc(Cl)cc21 | i | · | i | · | · | ·
CCc1nnc(NC(=O)c2ccc(S(=O)(=O)N(C)c3ccccc3)cc2)o1 | i | -29.6% | ? | 14.6µM* | ? | 6.7%
COc1ccc(-n2c(SCc3nc(-c4ccc(Cl)cc4)no3)nnc2-c2ccncc2)cc1 | ? | · | i | · | · | ·
CC(=O)Nc1ccc(S(=O)(=O)Nc2cccc(-c3nc4cc(C)ccc4o3)c2)cc1 | ? | -0.7% | 18.4µM* | 0.9% | 15.3% | ?
Cn1c2ccsc2c2ncn(Cc3ccc(F)cc3)c(=O)c21 | i | · | i | 0.259µM* | · | ?
COc1cc(C=CC(=O)c2cc(OC)c(OC)c(OC)c2)cc(OC)c1OC | ? | ? | 6.51µM* | ? | 23.1µM* | 13µM*
CC(C)Cn1cc(NC(=O)N2CCN(c3cccc(Cl)c3)CC2)c2ccccc2c1=O | i | · | i | · | · | ·
O=C(NCc1ccc(F)cc1)C(=O)NCC(c1cccs1)S(=O)(=O)c1cccs1 (stereo not given) | i | · | i | · | · | ·
Cc1c(Cl)ccc2sc(N3CCN(C(=O)CS(=O)(=O)c4ccccc4)CC3)nc12 | i | · | i | · | · | ·
Cc1cc2nccc(/C=C/c3ccc(N(C)C)cc3)c2cc1C | i | · | i | · | · | ·
CCCOc1ccc(C(=O)Nc2cccc(-c3nc4ccccc4[nH]3)c2)cc1 | 20.6µM* | · | ? | · | · | ·
Cc1ccc(C)c(S(=O)(=O)c2nnn3c2nc(N2CCCC2)c2sccc23)c1 | i | · | i | · | · | ·
CN1CCN(c2nc(NCc3ccco3)nc(N)c2[N+](=O)[O-])CC1 | i | 7.8% | i | 13µM* | 9.9% | ?
CCN1C(=O)c2cccc3c(S(=O)(=O)Nc4ccccc4)ccc1c23 | 11.6µM* | -4.8% | ? | 13.4% | -17.6% | 23.1µM*
COc1ccc(C(C)(O)c2nc(-c3ccccc3C)cs2)cc1 (stereo not given) | 5.17µM* | ? | 4.61µM* | · | 9.2µM* | ·

Assay outcomes deposited in PubChem by National Center for Advancing Translational Sciences (NCATS).
